Source: PubChem BioAssay (NCATS)
Several values for one entry are separate records, joined by “and”; a condition that tells them apart may be missing. Identical values can stand only once. Values without a mark were called inactive. Unless noted, the call rests on the fitted dose curve; in most records, active means well fitted activation curve with a large enough effect; inconclusive means small, poorly fitted or top-dose-only effect; inactive means flat fitted curve, though single readings scatter. Inconclusive results are not listed.

Target: Tumor necrosis factor (Homo sapiens) (UniProt P01375)
Sequence (P01375 whole entry, looked up): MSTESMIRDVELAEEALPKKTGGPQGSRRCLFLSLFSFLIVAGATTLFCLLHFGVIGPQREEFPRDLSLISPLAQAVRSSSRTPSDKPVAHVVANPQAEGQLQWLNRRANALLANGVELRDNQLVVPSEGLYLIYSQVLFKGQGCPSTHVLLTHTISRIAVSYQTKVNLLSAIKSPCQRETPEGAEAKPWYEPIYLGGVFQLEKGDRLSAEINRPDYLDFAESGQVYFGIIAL
Test: qHTS assay to identify small molecules that stimulate Tumor Necrosis Factor-alpha (TNF-alpha) secretion (AID 651757; active means well fitted curve in the direction sought with a large enough effect in the signal ratio; the % refers to the signal ratio; further: 0% is about no effect)
Conditions: Human cells, HTRF 665/615 ratio; series mostly up to 92.2 µM; activation (TNF-alpha secretion): at the top concentration
In short: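 THP-1 cells, 3000/well; compound 17 hrs, 37 C; add cryptate/XL665 anti-TNF-alpha antibody pair; 3 hr RT; TR-FRET (HTRF) read of secreted TNF-alpha. Quantitative HTS format.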

Row | Compound | activation (TNF-alpha secretion) [%]
1 | CCCCCCC=O | 0.25
2 | CCC(C)(C)OC | -0.528
3 | CCCCOCCOCCOCCCC | 0.256
4 | c1ccc(Nc2ccccc2)cc1 | 0.364
5 | COC(=O)CS | -0.451
6 | Cc1ccco1 | 0.765
7 | CCCCCCCN | 0.0055
8 | ClCCl | 0.788
9 | CCCCC(=O)N(C)C | 0.0762
10 | CCNS(=O)(=O)c1ccc(C)cc1 | 0.0199
11 | Cc1ccc(Br)cc1 | 1.15
12 | C=C(C)OC(C)=O | -0.169
13 | CCCC(Cl)CCCC(Cl)CCC(Cl)CCC(Cl)CCC(Cl)CCCC(Cl)CCC (stereo not given) | 0.782
14 | OC(CCl)CCl | 0.0829
15 | CCC=O | -0.0895
16 | CCCCN(CCO)CCCC | -0.574
17 | CCCCC(C=O)CC (stereo not given) | 0.487
18 | Nc1ccccc1S(=O)(=O)O | 0.99
19 | O=C1C=CCCC1 | -0.16
20 | CCOCCOCC | 0.0049

Row | Compound | activation (TNF-alpha secretion) [%]
21 | Cc1ccc(C#N)cc1 | 0.346
22 | O=C(Cl)c1c(Cl)cccc1Cl | 0.174
23 | Cc1ccc(C)o1 | -0.225
24 | C=CC(=O)OCCCC | 0.0563
25 | CC(C)C(C)C | 0.349
26 | CCCCC(CC)COCC1CO1 (stereo not given) | -0.365
27 | C=C(C)C(N)=O | 0
28 | CC(=O)Nc1ccc(C)cc1 | -0.505
29 | CCCC(C)CO (stereo not given) | 0.0133
30 | O=[N+]([O-])c1ccc(Cl)cc1Cl | -0.836
31 | Cc1ccccc1C(=O)O | -0.176
32 | Cc1ccc2ncccc2c1 | 1.06
33 | C=C(C)C(=O)OC | 0.346
34 | COc1ccc(N)c(C)c1 | 0.75
35 | Cc1c(N)cccc1[N+](=O)[O-] | 1.09
36 | O=Cc1ccccc1Cl | 0.34
37 | O=C(O)c1cccc(Cl)c1Cl | -0.851
38 | O=[N+]([O-])c1c(Cl)cc(Cl)cc1Cl | 0.69
39 | C(=C/c1ccccc1)/c1ccccc1 | 0.0829
40 | Cc1ccc(Cl)cc1N | 0.189

Test system: not listed separately
Test: qHTS assay for environmental chemicals that activate the Aryl hydrocarbon Receptor (AhR) signaling pathway (AID 651777); further: % of control where 0% means no effect; nearly all actives have a fitted effect of over 15% in size
Conditions: 1A2-DRE human hepatoma cells, luciferase, 24 h; activation: stronger effect = higher value
In short: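 AhR activation is scored as a rise in luciferase from a stable DRE–CYP1A2 promoter construct in human hepatoma cells. Treatment lasts 24 hr at 37 C; detection uses One-Glo after 30 min at room temperature.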

Row | Compound | activation
41 | CCCCCCC=O | -0.184%
42 | CCC(C)(C)OC | 0.579%
43 | CCCCOCCOCCOCCCC | -0.359%
44 | c1ccc(Nc2ccccc2)cc1 | 0.217% and 3.92%
45 | COC(=O)CS | -0.254%
46 | Cc1ccco1 | -0.591%
47 | CCCCCCCN | -0.576%
48 | ClCCl | 0.008%
49 | CCCCC(=O)N(C)C | 1.62%
50 | CCNS(=O)(=O)c1ccc(C)cc1 | -1.7%
51 | Cc1ccc(Br)cc1 | 0.745%
52 | C=C(C)OC(C)=O | -1.07%
53 | CCCC(Cl)CCCC(Cl)CCC(Cl)CCC(Cl)CCC(Cl)CCCC(Cl)CCC (stereo not given) | -0.261%
54 | OC(CCl)CCl | 0.26%
55 | CCC=O | -0.0092%
56 | CCCCN(CCO)CCCC | -0.692%
57 | CCCCC(C=O)CC (stereo not given) | 0.316%
58 | Nc1ccccc1S(=O)(=O)O | -0.162%
59 | O=C1C=CCCC1 | 0.397%
60 | CCOCCOCC | 1.1%

Row | Compound | activation
61 | Cc1ccc(C#N)cc1 | 2.83%
62 | O=C(Cl)c1c(Cl)cccc1Cl | -1.9%
63 | Cc1ccc(C)o1 | -0.971%
64 | C=CC(=O)OCCCC | 0.108%
65 | CC(C)C(C)C | 1.04%
66 | CCCCC(CC)COCC1CO1 (stereo not given) | -1.2%
67 | C=C(C)C(N)=O | -1.72%
68 | CC(=O)Nc1ccc(C)cc1 | -0.295%
69 | CCCC(C)CO (stereo not given) | -0.17%
70 | O=[N+]([O-])c1ccc(Cl)cc1Cl | -1.71%
71 | Cc1ccccc1C(=O)O | 0.336%
72 | Cc1ccc2ncccc2c1 | 3.02%
73 | C=C(C)C(=O)OC | 0.279%
74 | COc1ccc(N)c(C)c1 | 1.75%
75 | Cc1c(N)cccc1[N+](=O)[O-] | -0.541%
76 | O=Cc1ccccc1Cl | -0.0176%
77 | O=C(O)c1cccc(Cl)c1Cl | -1.06%
78 | O=[N+]([O-])c1c(Cl)cc(Cl)cc1Cl | 0.0842%
79 | C(=C/c1ccccc1)/c1ccccc1 | 1.55%
80 | Cc1ccc(Cl)cc1N | -0.729%

Target: Peroxisome proliferator-activated receptor alpha (Homo sapiens) (UniProt Q07869)
Sequence (Q07869 whole entry, looked up): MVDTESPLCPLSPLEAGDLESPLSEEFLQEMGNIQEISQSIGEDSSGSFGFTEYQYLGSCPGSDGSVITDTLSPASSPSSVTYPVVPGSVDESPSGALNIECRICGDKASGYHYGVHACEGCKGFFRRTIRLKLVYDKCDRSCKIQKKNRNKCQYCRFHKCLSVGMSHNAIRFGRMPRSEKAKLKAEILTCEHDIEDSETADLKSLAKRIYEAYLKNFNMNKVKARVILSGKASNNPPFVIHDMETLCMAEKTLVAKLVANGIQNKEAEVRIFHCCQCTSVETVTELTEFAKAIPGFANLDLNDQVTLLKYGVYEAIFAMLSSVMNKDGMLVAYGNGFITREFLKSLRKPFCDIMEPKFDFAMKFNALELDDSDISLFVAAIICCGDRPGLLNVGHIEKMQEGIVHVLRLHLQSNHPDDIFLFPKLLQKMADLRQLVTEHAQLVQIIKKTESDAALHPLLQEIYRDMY
Test: qHTS assay for small molecule agonists of the peroxisome proliferator-activated receptor alpha (PPARalpha) signaling pathway (AID 651778); further: % of control where 0% means no effect
Conditions: PathHunter PPARalpha complementation, chemiluminescence, 6 h; stronger effect = higher value
In short: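 Cells plated at 2,000/well and held overnight at 37 C, 5% CO2, then compound added by pin tool for 6 hr; after PathHunter detection reagent and 60 min at room temperature, chemiluminescence from enzyme complementation was read.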

Row | Compound | max response
81 | CCCCCCC=O | -2.2%
82 | CCC(C)(C)OC | -8.98%
83 | CCCCOCCOCCOCCCC | -5.07%
84 | c1ccc(Nc2ccccc2)cc1 | -3.04% and -2.25%
85 | COC(=O)CS | -1.38%
86 | Cc1ccco1 | -4.89%
87 | CCCCCCCN | -4.9%
88 | ClCCl | -6.14%
89 | CCCCC(=O)N(C)C | -3.71%
90 | CCNS(=O)(=O)c1ccc(C)cc1 | -3.34%
91 | Cc1ccc(Br)cc1 | -0.752%
92 | C=C(C)OC(C)=O | -3.39%
93 | CCCC(Cl)CCCC(Cl)CCC(Cl)CCC(Cl)CCC(Cl)CCCC(Cl)CCC (stereo not given) | -3.72%
94 | OC(CCl)CCl | -0.528%
95 | CCC=O | -0.926%
96 | CCCCN(CCO)CCCC | -1.07%
97 | CCCCC(C=O)CC (stereo not given) | -5.44%
98 | Nc1ccccc1S(=O)(=O)O | -3.61%
99 | O=C1C=CCCC1 | 2.89%
100 | CCOCCOCC | -2.27%

Row | Compound | max response
101 | Cc1ccc(C#N)cc1 | 0.216%
102 | O=C(Cl)c1c(Cl)cccc1Cl | -3.46%
103 | Cc1ccc(C)o1 | -7.85%
104 | C=CC(=O)OCCCC | 0.0985%
105 | CC(C)C(C)C | -4.01%
106 | CCCCC(CC)COCC1CO1 (stereo not given) | -0.684%
107 | C=C(C)C(N)=O | -6.13%
108 | CC(=O)Nc1ccc(C)cc1 | -1.18%
109 | CCCC(C)CO (stereo not given) | -5.48%
110 | O=[N+]([O-])c1ccc(Cl)cc1Cl | -1.04%
111 | Cc1ccccc1C(=O)O | -0.184%
112 | Cc1ccc2ncccc2c1 | -2.02%
113 | C=C(C)C(=O)OC | 0.595%
114 | COc1ccc(N)c(C)c1 | -5.31%
115 | Cc1c(N)cccc1[N+](=O)[O-] | -5.39%
116 | O=Cc1ccccc1Cl | -3.69%
117 | O=C(O)c1cccc(Cl)c1Cl | -2.92%
118 | O=[N+]([O-])c1c(Cl)cc(Cl)cc1Cl | 0.895%
119 | C(=C/c1ccccc1)/c1ccccc1 | 5.49%
120 | Cc1ccc(Cl)cc1N | -6.36%
